L3MBTL1 inh: qHTS Assay for the Inhibitors of L3MBTL1 | Lethal(3)malignant brain tumor-like protein 1 (Homo sapiens), Q9Y468 | AlphaScreen L3MBTL1–H3K9me1 peptide binding | Potency, µM (doses to about 57.1 µM), without a hit: top-dose activity, negative = inhibition, most hits filed as inhibitors | 0.66% of 230,000 active | AID 485360, 2010; also: % is scaled to controls: 0 for no effect and ±100 for the full control effect; nearly all actives have a fitted effect of over 60% in size
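Read-out is AlphaScreen signal from streptavidin donor and nickel chelate acceptor beads (10 ug/mL final each) bridging L3MBTL1 (50 nM) and biotinylated K9-monomethylated H3(1-15) peptide (75 nM), after 30 min compound exposure at room temperature.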
PLK1 PBD inh: qHTS for Inhibitors of PLK1-PDB (polo-like kinase 1 - polo-box domain): Primary Screen; Serine/threonine-protein kinase PLK1 (Homo sapiens), P53350; Plk1 PBD binding of FITC phosphopeptide, fluorescence polarization; Potency, µM, without a hit: max response, negative = inhibition, actives largely listed as inhibitors; 2.8% of 360,000 active; also: series mostly up to about 57 µM; % is scaled to controls: 0 for no effect and ±100 for the full control effect; nearly all actives have a fitted effect of over 65% in size
HP1b binding inh: HTS for Inhibitors of HP1-beta Chromodomain Interactions with Methylated Histone Tails; AlphaScreen HP1-beta / biotin-H3K9me3 peptide binding; Potency, µM (top dose mostly 114 µM), for inactives: at the top dose activity change, negative = inhibition, most hits filed as inhibitors; 0.56% of 390,000 active; AID 540317, 2011; also: nearly all actives have a fitted effect of over 70% in size
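HP1-beta protein (50 nM final) preincubated 30 min at room temperature with biotinylated H3(1-18)K9me3 peptide (50 nM) in PBS pH 7.4, 0.01% Tween-20, then compound added for 30 min. AlphaScreen streptavidin donor/nickel chelate acceptor beads (10 ug/mL final), 30 min dark, luminescence read.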
JMJD2A Tudor inh: qHTS Assay for Inhibitors of JMJD2A-Tudor Domain. Lysine-specific demethylase 4A (Homo sapiens), O75164. AlphaScreen JMJD2A-Tudor / H3K4me3 peptide binding. Potency, µM (titrated, usually from 114 µM), for the others: at the top dose activity change, negative = inhibition, most hits filed as inhibitors. 4.4% of 390,000 active; also: % is scaled to controls: 0 for no effect and ±100 for the full control effect; nearly all actives have a fitted effect of over 50% in size
Target sequence (O75164 whole entry, looked up, the tested form may be a part): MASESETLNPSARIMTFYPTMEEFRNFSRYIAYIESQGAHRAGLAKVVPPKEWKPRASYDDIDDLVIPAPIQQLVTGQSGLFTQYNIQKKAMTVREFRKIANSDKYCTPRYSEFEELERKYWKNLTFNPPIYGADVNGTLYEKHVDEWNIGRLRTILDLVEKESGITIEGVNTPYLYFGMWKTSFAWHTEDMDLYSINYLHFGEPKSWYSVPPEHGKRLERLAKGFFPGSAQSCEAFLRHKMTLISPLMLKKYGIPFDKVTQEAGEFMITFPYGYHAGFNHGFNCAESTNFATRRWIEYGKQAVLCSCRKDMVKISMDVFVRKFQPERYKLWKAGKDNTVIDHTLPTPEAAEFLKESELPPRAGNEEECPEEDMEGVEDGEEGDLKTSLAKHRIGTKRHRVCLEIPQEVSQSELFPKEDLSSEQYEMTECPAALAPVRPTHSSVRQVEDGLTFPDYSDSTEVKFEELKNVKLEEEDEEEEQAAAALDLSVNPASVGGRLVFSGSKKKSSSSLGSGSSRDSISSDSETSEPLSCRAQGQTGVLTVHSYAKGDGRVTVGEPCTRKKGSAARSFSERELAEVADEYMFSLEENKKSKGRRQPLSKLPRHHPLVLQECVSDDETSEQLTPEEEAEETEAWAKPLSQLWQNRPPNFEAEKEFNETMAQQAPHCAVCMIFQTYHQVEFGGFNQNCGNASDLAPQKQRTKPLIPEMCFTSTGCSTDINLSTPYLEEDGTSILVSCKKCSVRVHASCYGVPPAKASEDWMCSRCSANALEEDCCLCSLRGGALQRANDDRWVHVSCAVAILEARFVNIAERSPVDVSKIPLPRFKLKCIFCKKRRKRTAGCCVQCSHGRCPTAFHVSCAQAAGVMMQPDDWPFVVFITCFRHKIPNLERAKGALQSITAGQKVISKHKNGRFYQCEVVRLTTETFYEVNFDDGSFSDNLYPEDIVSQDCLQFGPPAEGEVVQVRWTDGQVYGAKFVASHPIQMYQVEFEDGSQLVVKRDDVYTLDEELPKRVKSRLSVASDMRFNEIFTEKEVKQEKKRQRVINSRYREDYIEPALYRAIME
VDR inh: Inhibitors of the vitamin D receptor (VDR): qHTS | VDR-SRC2-3 peptide fluorescence polarization, 2 h | Potency, µM, for the others: max response, negative = inhibition, most hits filed as inhibitors | 0.93% of 400,000 active | AID 504847, 2011; also: % is scaled to controls: 0 for no effect and ±100 for the full control effect
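Reagent solutions, kept cold and dark, are dispensed first; compounds are then pinned in at 23 nl, plates briefly spun, and incubated 2 h at ambient temperature. Inhibition of VDR–SRC2-3 peptide binding is read by fluorescence polarization.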
BAZ2B block: qHTS Assay for Inhibitors of BAZ2B. Potency, µM (top dose mostly 114 µM), for the others: top-dose activity change, negative = inhibition, hits mostly inhibitors. 4.4% of 360,000 active. AlphaScreen BAZ2B-H3K14Ac peptide displacement. AID 504333, 2011; also: % is scaled to controls: 0 for no effect and ±100 for the full control effect; nearly all actives have a fitted effect of over 60% in size
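Protein-peptide AlphaScreen: BAZ2B 50 nM, b-H3K14Ac 50 nM, 1x PBS pH 7.4 + 0.01% Tween-20. Preincubation 30 min RT; cpd 30 min RT (top 110 uM); beads 20 min RT, light-protected.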
* = called active by the depositor; [ ] = dose if it differs, or a comment. In the library only some 6.9% were active in any assay of this set; here they are far more common. Calls follow the shape of the dose curve; as a rule, active = well fitted curve in the direction sought with a large enough effect; inconclusive = small, poorly fitted or top-dose-only effect, or another doubt; inactive = no such curve, though single readings can be large; an effect the other way counts as inactive or inconclusive. Potency is read from the fitted curve at half-maximal effect.

Results for CCN(CC)C(=O)c1sc2nc(-c3ccccn3)[nH]c(=O)c2c1C ?
PLK1 PBD inh: -10%; HP1b binding inh: 25%; JMJD2A Tudor inh: 28µM*; VDR inh: -2%

How did Cc1ccc(C)c(NC(=O)CSc2nc(=O)n(CCN(C)C)c3c2CCC3)c1 do in these assays?
HP1b binding inh: 59%; JMJD2A Tudor inh: -11%; VDR inh: 17%; BAZ2B block: 18%

Results for Nc1c(S(=O)(=O)c2ccccc2)csc1C(=O)O ?
PLK1 PBD inh: -4%; HP1b binding inh: 49%; JMJD2A Tudor inh: -2%[11.4 µM]; VDR inh: 6%; BAZ2B block: -14%

What do the screens show for `CC(=O)NC(Cc1c[nH]c2ccccc12)C(=O)NCc1ccco1` (stereo not drawn)?
PLK1 PBD inh: -10%; HP1b binding inh: 23%; JMJD2A Tudor inh: -17%; VDR inh: 27%; BAZ2B block: 2%

How did O=C(CSc1nc2nn(-c3ccccc3)c(=O)c-2c2n1CCCCC2)c1ccc(O)c(O)c1 do in these assays?
L3MBTL1 inh: 8.9µM*; PLK1 PBD inh: -20%; HP1b binding inh: 28µM*; JMJD2A Tudor inh: 11µM*; VDR inh: -10%; BAZ2B block: 10µM*

Results for Cc1occc1C(=O)NCCCCNC(=O)c1ccoc1C ?
L3MBTL1 inh: 5%; PLK1 PBD inh: 0%; HP1b binding inh: 26%; JMJD2A Tudor inh: -9%; VDR inh: 7%; BAZ2B block: 3%

What do the screens show for `Cn1cccc1/C=C1\SC(=S)N(NC(=O)c2cccc(Cl)c2)C1=O`?
L3MBTL1 inh: -16%; PLK1 PBD inh: 35%; HP1b binding inh: inconclusive; JMJD2A Tudor inh: 28µM*; VDR inh: -19%; BAZ2B block: 28µM*

What do the screens show for `Cc1ccc(-c2nc3c4ccccc4n(CC(=O)N4CCN(c5ccccc5F)CC4)c(=O)n3n2)cc1`?
HP1b binding inh: 10%; JMJD2A Tudor inh: -12%; VDR inh: -5%; BAZ2B block: -1%

Results for O=C1c2ccccc2-c2cccc(C(=O)N3CCN(C(=O)c4ccccc4)CC3)c21 ?
L3MBTL1 inh: -2%; PLK1 PBD inh: -5%; HP1b binding inh: 23%; JMJD2A Tudor inh: -4%; VDR inh: inconclusive; BAZ2B block: -16%

What do the screens show for `COc1ccc2nc(NC(=O)C3CCCN(S(=O)(=O)c4cccs4)C3)sc2c1` (stereo not drawn)?
PLK1 PBD inh: -7%; HP1b binding inh: -27%; JMJD2A Tudor inh: -20%; VDR inh: 13%; BAZ2B block: -3%

How did Cc1ccc(C2CC(=O)C=C(NCC(C)C)C2)cc1 (stereo not drawn) do in these assays?
L3MBTL1 inh: 8%; PLK1 PBD inh: 27µM*; HP1b binding inh: inconclusive; JMJD2A Tudor inh: -33%[57.1 µM]; VDR inh: inconclusive; BAZ2B block: 6%

How did Cc1c(C(=O)N(Cc2ccccc2)C(C)C)oc2ccc(S(=O)(=O)N3CCOCC3)cc12 do in these assays?
PLK1 PBD inh: 30µM*; HP1b binding inh: -8%; JMJD2A Tudor inh: inconclusive; VDR inh: -12%; BAZ2B block: -24%

Results for CC(=O)N1CCN(c2ccc(NCc3ccc(-c4ccc(Br)cc4)o3)cc2)CC1 ?
L3MBTL1 inh: -29%; HP1b binding inh: -22%; JMJD2A Tudor inh: 25µM*; VDR inh: 79µM*

What do the screens show for `CCOc1ccc(NC(=O)CCc2c(C)nc3cc(-c4ccccc4OC)nn3c2C)cc1`?
HP1b binding inh: 27%; JMJD2A Tudor inh: -4%; VDR inh: -12%; BAZ2B block: -3%

What do the screens show for `O=C(O)c1ccc(SCc2ccccc2)nc1`?
PLK1 PBD inh: -2%; HP1b binding inh: 47%; JMJD2A Tudor inh: 4%; VDR inh: -18%

How did COc1ccc(S(=O)(=O)NCCc2ccco2)cc1OC do in these assays?
PLK1 PBD inh: -1%; HP1b binding inh: 44%; JMJD2A Tudor inh: -11%; VDR inh: 4%; BAZ2B block: -5%[57.1 µM]

What do the screens show for `O=C(CSc1nc(-c2ccccc2)nc2ccc(F)cc12)Nc1cccc(C(=O)O)c1`?
PLK1 PBD inh: -26%; HP1b binding inh: 23%; JMJD2A Tudor inh: inconclusive; VDR inh: -5%; BAZ2B block: 79µM*

How did COc1cccc(OCCCN2CCCCC2)c1 do in these assays?
L3MBTL1 inh: -6%; PLK1 PBD inh: -2%; HP1b binding inh: 14%; JMJD2A Tudor inh: -12%; VDR inh: 1%; BAZ2B block: 5%

Results for COc1ccccc1CCNC(=O)CCc1c(C)c2cc3c(C)coc3cc2oc1=O ?
HP1b binding inh: 36%; JMJD2A Tudor inh: -24%; VDR inh: 19%; BAZ2B block: -11%

Results for CC(=O)N(Cc1ccc(F)cc1)C1=C(NCCc2ccccc2)C(=O)c2ccccc2C1=O ?
PLK1 PBD inh: 1%; HP1b binding inh: -68%; JMJD2A Tudor inh: 20µM*; VDR inh: 15%; BAZ2B block: 14µM*

How did O=C(C1CCC1)N1CCN(S(=O)(=O)c2ccc(F)cc2)CC1 do in these assays?
L3MBTL1 inh: 28%; PLK1 PBD inh: 1%; HP1b binding inh: 24%; JMJD2A Tudor inh: -10%; VDR inh: -1%; BAZ2B block: 79µM*

What do the screens show for `CC1=NN(c2ccccc2)C(=O)/C1=C\c1ccc(Br)s1`?
L3MBTL1 inh: inconclusive; PLK1 PBD inh: 4.7µM*; HP1b binding inh: inconclusive; JMJD2A Tudor inh: 10µM*; VDR inh: -25%; BAZ2B block: 11µM*

Results for COc1ccc2c(c1)O/C(=C\c1ccco1)C2=O ?
PLK1 PBD inh: -12%; HP1b binding inh: inconclusive; JMJD2A Tudor inh: inconclusive; VDR inh: 9%; BAZ2B block: 14µM*

Results for CCSc1nnc(NC(=O)c2cccnc2Cl)s1 ?
L3MBTL1 inh: 4%; PLK1 PBD inh: -4%; HP1b binding inh: 39%; JMJD2A Tudor inh: 8%[57.1 µM]; VDR inh: 12%; BAZ2B block: -12%

What do the screens show for `COc1cc(NC(=O)c2ccc3c(SCC(=O)O)c4c(nc3c2)CCC4)cc(OC)c1OC`?
PLK1 PBD inh: -9%; HP1b binding inh: 30%; JMJD2A Tudor inh: -17%; VDR inh: -2%; BAZ2B block: 89µM*

Results for CC(=O)Nc1ccc(S(=O)(=O)NNC(=O)C(=O)NNc2ccccn2)cc1 ?
L3MBTL1 inh: -5%; PLK1 PBD inh: -4%; HP1b binding inh: 95%; JMJD2A Tudor inh: inconclusive; VDR inh: 2%; BAZ2B block: inconclusive

Screening results deposited in PubChem by National Center for Advancing Translational Sciences (NCATS).
